18 compounds from PubChem BioAssay (EPA / NIEHS) can be followed below.

Read-out in assay [1]: Thrombomodulin, THBD (gene 7056)
Put plainly: BSK_CASM3C_Thrombomodulin: BioMAP Diversity Plus: CASM3C Assay for Thrombomodulin Biomarker Activity (AID 2283051).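 Further: thrombomodulin protein level measured by ELISA 24 h after dosing.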 As to conditions: primary human coronary artery smooth muscle cells; actives raise or lower the signal.

Read-out in assay [2]: Tissue Factor, F3 (gene 2152)
Put plainly: BSK_CASM3C_TissueFactor: BioMAP Diversity Plus: CASM3C Assay for Tissue Factor Biomarker Activity (AID 2283052).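 Further: cell surface tissue factor protein level read by ELISA.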 Particulars: primary human coronary artery smooth muscle cells; actives raise or lower the signal.

Read-out in assay [3]: Interferon-gamma inducible Protein 10 (IP10), CXCL10 (gene 3627)
Put plainly: BSK_hDFCGF_IP10: BioMAP Diversity Plus: hDFCGF Assay for Interferon-gamma inducible Protein 10 (IP10) Biomarker Activity (AID 2283053). As to conditions: primary human foreskin fibroblasts; actives raise or lower the signal. Put shortly: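 ELISA read-out of IP-10 (CXCL10) from primary human skin fibroblasts, 24 h after compound addition. Gain or loss of signal versus DMSO baseline, bidirectional curve fitting.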

Read-out in assay [4]: Urokinase-type plasminogen activator receptor (uPAR), PLAUR (gene 5329)
In words: BSK_CASM3C_uPAR: BioMAP Diversity Plus: CASM3C Assay for Urokinase-type plasminogen activator receptor (uPAR) Biomarker Activity (AID 2283054).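 Further: cell-surface uPAR protein level quantified by ELISA.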 Particulars: primary human coronary artery smooth muscle cells; actives raise or lower the signal.

Read-out in assay [5]: Vascular cell adhesion molecule 1 (VCAM1), VCAM1 (gene 7412)
In words: BSK_CASM3C_VCAM1: BioMAP Diversity Plus: CASM3C Assay for Vascular cell adhesion molecule 1 (VCAM1) Biomarker Activity (AID 2283055).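 Further: VCAM-1 protein level quantified by ELISA on the cells.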 As to conditions: primary human coronary artery smooth muscle cells; actives raise or lower the signal.

Read-out in assay [6]: Collagen III, COL3A1 (gene 1281)
In words: BSK_hDFCGF_CollagenIII: BioMAP Diversity Plus: hDFCGF Assay for Collagen III Biomarker Activity (AID 2283056). Particulars: primary human foreskin fibroblasts; actives raise or lower the signal. Put shortly:
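Response relative to DMSO, fitted in both directions, reflects ELISA-measured collagen III in human primary skin fibroblasts 24 h after compound addition.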

Read-out in assay [7]: Interleukin-8 (IL8), CXCL8 (gene 3576)
Put plainly: BSK_hDFCGF_IL8: BioMAP Diversity Plus: hDFCGF Assay for Interleukin-8 (IL8) Biomarker Activity (AID 2283058). Particulars: primary human foreskin fibroblasts; actives raise or lower the signal. An outline of the steps: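 Fibroblast monolayers (human foreskin, hDFCGF) received test chemical for 24 h before ELISA detection of IL-8; either increases or decreases relative to DMSO count as activity.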

Assay [8] in a line: BSK_hDFCGF_Proliferation: Cell Proliferation Assessment in the BioMAP Diversity Plus: hDFCGF Assay (AID 2283059).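 Further: curves fitted for both rise and fall of signal versus DMSO baseline.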 As to conditions: primary human foreskin fibroblasts. Put shortly: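 This proliferation readout used SRB total-protein staining of human foreskin fibroblasts […], normalized to DMSO with bidirectional curve fitting.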
Read-out in assay [9]: Macrophage colony-stimulating factor (MCSF), CSF1 (gene 1435)
In words: BSK_hDFCGF_MCSF: BioMAP Diversity Plus: hDFCGF Assay for Macrophage colony-stimulating factor (MCSF) Biomarker Activity (AID 2283060). As to conditions: primary human foreskin fibroblasts; actives raise or lower the signal. An outline of the steps:
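fibroblasts (human foreskin, primary), 24 h post-dose; M-CSF by ELISA; bidirectional fit, DMSO = baseline.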

Read-out in assay [10]: Epidermal growth factor receptor (EGFR), EGFR (gene 1956)
Put plainly: BSK_hDFCGF_EGFR: BioMAP Diversity Plus: hDFCGF Assay for Epidermal growth factor receptor (EGFR) Biomarker Activity (AID 2283057). Particulars: primary human foreskin fibroblasts; actives raise or lower the signal. Put shortly: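 ELISA readout of EGFR on human dermal fibroblasts (primary foreskin cells), 24 h post-dosing; bidirectional curve fit vs DMSO baseline, gain or loss of signal scored.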

What is called AC50 is the concentration at which the activity in the assay is half-maximal.

Several values for one entry are separate records, joined by “and”; a condition that tells them apart may be missing. Identical values can stand only once. Activity calls are given as the source filed them. How the source made its calls: active means hit-call score of the fitted dose curve at least 0.9, where 1 is the maximum; inactive means score below 0.9.

Regarding `OCC(F)(F)C(F)(F)C(F)(F)C(F)(F)C(F)(F)C(F)(F)CO`, the outcome in [1], in [2], in [3], in assay [4], in [5] and in assay [6] was inactive. For the same compound, the outcome in assay [7], in [8] and in assay [9] was inactive.
With `NCC(F)(F)C(F)(F)C(F)(F)C(F)(F)C(F)(F)C(F)(F)C(F)(F)C(F)(F)F`, the outcome in assay [1], in assay [2], in [3], in assay [4], in assay [5] and in [6] was inactive. In addition, the outcome in assay [7], in assay [8] and in assay [9] was inactive.
Regarding `O=C(c1ccccc1)c1ccc(O)cc1O`, the result in assay [1], in [3], in assay [4], in assay [5], in [6] and in assay [7] was inactive. Also, the outcome in assay [8] and in [9] was inactive. The AC50 in assay [2] is 13.6 µM (active).
For the compound `CCOC(=O)CC(=O)C(F)(F)C(F)(F)F`, the outcome in assay [1], in [2], in [3], in assay [4], in assay [5] and in [6] was inactive. The result in [7], in [8] and in assay [9] was inactive.
Regarding `COC(F)(C(F)F)C(F)(F)F` (centres undefined), the outcome in assay [1], in [2], in assay [3], in [4], in assay [5] and in [6] was inactive. Moreover, the outcome in assay [7], in assay [8] and in [9] was inactive.
`O=C1C=CC(=O)N1c1ccc(Cc2ccc(N3C(=O)C=CC3=O)cc2)cc1`: the result in assay [1] and in assay [7] was inactive. The AC50 was 3.35 µM (active) in assay [2]; 2.58 µM (active) in [3]; 5.3 µM (active) in [4]; 2.94 µM (active) in assay [5]; 4.09 µM (active) in assay [6]; 162 nM (active) in [8]. Moreover, the AC50 in [9] was 2 µM (active).
Consider `O=C=NCc1cccc(CN=C=O)c1`, for which the outcome in assay [1], in assay [2], in assay [3], in assay [4], in [5] and in assay [6] was inactive. For the same compound, the result in assay [7], in assay [8] and in assay [9] was inactive.
As to `CC(C)(C)c1cc(CCC(=O)NCCCCCCNC(=O)CCc2cc(C(C)(C)C)c(O)c(C(C)(C)C)c2)cc(C(C)(C)C)c1O`, the result in [1], in [2], in assay [3], in assay [4], in assay [5] and in assay [6] was inactive. Besides, the result in assay [10], in assay [7], in assay [8] and in assay [9] was inactive.
For `Cc1ccc(S(=O)(=O)C(I)I)cc1`, in assay [1], the result was inactive. The AC50 in [2] is 1.97 µM (active); in assay [3], 2.71 µM (active); in [4], 2.92 µM (active); in assay [5], 2.46 µM (active); in [6] it was 6.27 µM (active); in assay [10], 3.79 µM (active). Also, the results for the AC50 in [7], in assay [8] and in assay [9] were 3.51 µM (active), 208 nM (active) and 2.36 µM (active), respectively.
On to `O=C(O)C(F)(F)C(F)(F)C(F)(F)C(=O)O`, for which the result in assay [1], in [2], in assay [3], in [4], in assay [5] and in assay [6] was inactive. Further, the result in [7], in assay [8] and in assay [9] was inactive.
Consider `NS(=O)(=O)C(F)(F)C(F)(F)C(F)(F)C(F)(F)C(F)(F)C(F)(F)F`, for which the outcome in assay [1], in [2], in [4], in assay [5], in assay [6] and in assay [7] was inactive. In assay [9], the outcome was inactive. In addition, the half-maximal activity concentration (AC50) in assay [3] is 37.3 µM (active) and 28.8 µM (active); in assay [8], 50.8 µM (active) and 50.6 µM (active).
For `CCN(CC)c1ccc(C=O)cc1`, the outcome in assay [1], in [3], in assay [4], in [5], in assay [6] and in assay [7] was inactive. Further, the outcome in assay [8] and in assay [9] was inactive. Moreover, the concentration at half-maximal activity (AC50) in assay [2] is 5.46 µM (active).
For the compound `Nc1cc([N+](=O)[O-])cc(Cl)c1O`, the outcome in assay [1], in assay [2], in [3], in assay [4], in assay [5] and in assay [6] was inactive. The result in assay [7], in [8] and in [9] was inactive.
With `CCN(CC)c1ccc(N=Nc2ccccc2)cc1`, the concentration at half-maximal activity (AC50) in assay [1] was 11.3 µM (active); in assay [5], 3.04 µM (active); in assay [6], 3.65 µM (active); in [8], 8620 nM (active). In addition, the result in assay [2], in assay [3], in assay [4], in [7] and in assay [9] was inactive.
With `Brc1nc2ccccc2s1`, the result in [1], in assay [2], in [3], in assay [4], in assay [5] and in assay [6] was inactive. For the same compound, the result in assay [7] and in assay [9] was inactive. Besides, the concentration at half-maximal activity (AC50) in assay [8] is 31500 nM (active).
In the case of `NC(=O)C(F)(F)C(F)(F)C(F)(F)C(F)(F)C(N)=O`, the result in assay [1], in assay [2], in assay [3], in assay [4], in assay [5] and in assay [6] was inactive. In addition, the result in [7], in assay [8] and in assay [9] was inactive.
On to `OCC(F)(F)C(F)(F)C(F)(F)CO`, for which the outcome in [1], in assay [2], in [3], in assay [4], in assay [5] and in assay [6] was inactive. Further, the outcome in [7], in assay [8] and in [9] was inactive.
In the case of `O=C(O)C(F)(F)C(F)(F)C(F)(F)OC(F)(C(F)(F)F)C(F)(F)F`, the result in [1], in assay [2], in assay [3], in assay [4], in assay [5] and in [6] was inactive. In addition, the outcome in assay [7], in assay [8] and in [9] was inactive.
